Myeloid diff 2: induction of myeloid progenitor differentiation, primary screen, cell-based, flow cytometry, MLPCN library | ER-HoxA9 myeloid progenitors, lysozyme-GFP differentiation | calls only at 10 µM | 360,000 compounds, 1% hits;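 active = normalized GFP-positive differentiation at or above the plate's own cutoff, the solvent-only control mean plus 3 SD; inconclusive = no clear call, values can overlap the other calls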;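 also: cells exposed to compound for four days before flow analysis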
IDE act: human IDE activators in live cells, primary screen, fluorescence polarization, HEK cells, FAbeta-B substrate; 340,000 compounds, 0.073% hits; activation, % at 5.96 µM; FAbeta-B cleavage; 0% vehicle, 100% cell-free pure enzyme wells;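 active = activation above the mean of all tested compounds plus 3 SD, set per screening campaign, cut at about 17% in these data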
CRFR2-BP antag: antagonists of CRF-BP/CRF-R2 complex, primary screen, cell-based, HEK293, calcium dye fluorescence, uHTS. inhibition, % at 11.8 µM. CRF-induced calcium fluorescence. 350,000 compounds, 0.59% hits;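 active = inhibition of the ligand-induced calcium signal above about 50% at the single tested concentration, limit read from the data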
IDE inh: human IDE inhibitors in live cells, primary screen, fluorescence polarization, HEK cells, FAbetaB substrate; FAbetaB cleavage; inhibition, % at 5.59 µM; 320,000 compounds, 0.41% hits; AID 434962, 2010;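 active = percent inhibition above the average of all tested compounds plus 3 SD, set per screening campaign, cut at about 16% in these data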;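 also: IDE supplied by intact live HEK cells; FP after avidin binding of uncleaved biotin substrate so inhibition keeps polarization high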
CRFR2-BP ag: agonists of CRF-BP/CRF-R2 complex, primary screen, cell-based, HEK293, calcium dye fluorescence, uHTS | 350,000 compounds, 0.46% hits | activation, % at 13.2 µM | calcium dye fluorescence (FLIPR); percent of saturating CRF peptide response;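 active = activation of at least 50%, plus an integration ratio under a set limit after plate pattern correction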
TPT1 inhibitor: Candida albicans TPT1 enzyme inhibitors, primary screen, biochemical, fluorescence polarization | recombinant caTPT1, FP RNA substrate dephosphorylation | inhibition, % at 5 µM | tRNA 2'-phosphotransferase TPT1 (Candida albicans SC5314) | AID 1962, 2009 | 300,000 compounds, 0.81% hits;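 active = inhibition above the mean of all tested compounds plus 3 SD, set per screening campaign, cut at about 24% in these data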
TPT1 inh confirm: Candida albicans TPT1 inhibitors, confirmation, biochemical, fluorescence polarization, triplicate | shares compounds with TPT1 inhibitor | inhibition, % at 5 µM | recombinant caTPT1, RNase T1 coupled | 2,400 compounds, 74% hits;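 active = inhibition above the primary screen limit, the mean inhibition of all tested compounds plus 3 SD, cut at about 25% in these data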
RNase T1 inh: RNase T1 inhibitors, counter-screen for TPT1 inhibitor project, biochemical, fluorescence polarization | shares compounds with TPT1 inhibitor | RNase T1 cleavage, 1536-well | inhibition, % at 5 µM | 2,400 compounds, 83% hits | AID 2153, 2009;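 active = inhibition above the solvent-only control well mean plus 3 SD, limit set per screening run, cut at about 23% in these data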;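 also: inhibitors block cleavage so intact labeled substrate keeps polarization high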
Target sequence (P00651 whole entry, looked up): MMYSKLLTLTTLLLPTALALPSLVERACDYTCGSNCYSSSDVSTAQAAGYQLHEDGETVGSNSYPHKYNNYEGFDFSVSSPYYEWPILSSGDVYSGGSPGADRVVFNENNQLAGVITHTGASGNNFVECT
Of the large screens only hits and unclear results are named; the others gave an inactive call (follow-up assays come after a bar, where shown); ! = a repeat was not active. The list is not random: actives were taken first. Their share in the collection is about 2.6%.

CN(C)CCNC(=O)c1c(O)c2c([nH]c1=O)CCCC2	TPT1 inhibitor 37 | TPT1 inh confirm inactive | RNase T1 inh 25
CCCCn1nnnc1C(c1cc2ccccc2o1)N1CCN(CC(=O)NC(C)C)CC1 (stereo not given)	none (no result: IDE act, CRFR2-BP antag, IDE inh, CRFR2-BP ag, TPT1 inhibitor)
COc1ccc(CC2(C)OC(c3ccc(C)c([N+](=O)[O-])c3)=NN2C(C)=O)cc1 (stereo not given)	none
Cc1ccccc1C(=O)NN1C(=O)CSC1=S	none
c1ccc(-c2nnnn2-c2ccccn2)cc1	none (no result: IDE inh, TPT1 inhibitor)
CC(C)CNC(=O)C1(C)CCCCCN1Cc1ccccc1-c1ccccc1 (stereo not given)	none (no result: IDE act, CRFR2-BP antag, IDE inh, CRFR2-BP ag, TPT1 inhibitor)
N#CC1=C(N)OC2=C(CC/C2=C\c2ccc(F)cc2)C1c1ccc(F)cc1 (stereo not given)	TPT1 inhibitor 103 (no result: Myeloid diff 2, IDE act, CRFR2-BP antag, CRFR2-BP ag) | TPT1 inh confirm 95 | RNase T1 inh 102
CCN1C(=O)CS/C1=C(\C#N)S(=O)(=O)c1ccccc1	TPT1 inhibitor 104 | TPT1 inh confirm 80 | RNase T1 inh 90
Cc1ccccc1CS(=O)(=O)CCC(=O)NCc1ccccn1	none (no result: Myeloid diff 2)
COc1ccc(NC(=O)c2sc3nc(-c4cccnc4)ccc3c2N)cc1	none
C=CCN1C(=O)S/C(=C\c2ccc(N3CCOCC3)cc2C)C1=O	TPT1 inhibitor 66 | TPT1 inh confirm 54 | RNase T1 inh 66
CC1=NN(Cc2c(C)nn(Cc3ccccc3)c2C)C(C)(C)C1	none
CCCCn1c(N)c(S(=O)(=O)c2ccc(C)cc2)c2nc3ccccc3nc21	none
COc1cc(OC)c(C(=O)OCC(=O)NCCc2ccccc2)cc1OC	TPT1 inhibitor 72 | TPT1 inh confirm inactive | RNase T1 inh inactive
CCC(CC)c1ncc[nH]1	none
CC(C)C(N)c1csc(Nc2ccc(C(=O)c3ccccc3)cc2)n1 (stereo not given)	none (no result: IDE act, CRFR2-BP antag, IDE inh, CRFR2-BP ag, TPT1 inhibitor)
c1cc2c(cc1C1CCCCC1)c1c3n2CCN=C3CCC1	none
O=c1c(/C=C(\O)c2ccccc2)nc2ccccc2n1-c1ccccc1	Myeloid diff 2 active, CRFR2-BP ag 156, TPT1 inhibitor 119 | TPT1 inh confirm 86 | RNase T1 inh 95
Cn1cccc1C(=O)/C(C#N)=C/c1ccc(F)cc1	TPT1 inhibitor 53 | TPT1 inh confirm 80 | RNase T1 inh 96
S=C(Nc1ccc(Cl)cc1)N(CCCN1CCOCC1)Cc1cccs1	TPT1 inhibitor 57 | TPT1 inh confirm inactive | RNase T1 inh inactive
Cc1sc2nc(CSc3nnnn3-c3ccc(Cl)cc3)[nH]c(=O)c2c1C	Myeloid diff 2 active, TPT1 inhibitor 31 | TPT1 inh confirm 40 | RNase T1 inh 49
COc1ccc(Cc2c(-c3cccc(Br)c3)nc3ccc(Br)cn23)c(C)c1	none (no result: IDE act, CRFR2-BP antag, IDE inh, CRFR2-BP ag, TPT1 inhibitor)
COc1ccccc1NC(=O)CCC(=O)OCc1ccc(Cl)cc1	none
CCc1nnc(NC(=O)CSc2sc3c(O)cc(=O)[nH]c3c2C#N)s1	TPT1 inhibitor 49 (no result: Myeloid diff 2) | TPT1 inh confirm inactive | RNase T1 inh inactive
CCN(CC)CCNC(=O)c1c(O)c2c([nH]c1=O)CCCC2	none
Cn1ccnc1SCC(=O)c1cc2ccccc2o1	TPT1 inhibitor 61 | TPT1 inh confirm 29 | RNase T1 inh 41
CCc1nnc(NS(=O)(=O)c2ccc(NC(=S)NC(=O)/C=C/c3ccc(OC)cc3)cc2)s1	none
COCCNCC(=O)Nc1ccc(OC(F)(F)F)cc1	TPT1 inhibitor 62 | TPT1 inh confirm inactive | RNase T1 inh inactive
CC(=O)NC(Cc1ccccc1F)C(=O)NC1CCN(C(=O)c2cnccn2)CC1 (stereo not given)	none
N#Cc1ccc(-c2cccnc2)nc1SCC(=O)Nc1sc2c(c1C#N)CCC2	TPT1 inhibitor 46 | TPT1 inh confirm inactive | RNase T1 inh 29
COc1ccc2c(/C=N/Nc3ccc(C(=O)O)cc3)c[nH]c2c1	TPT1 inhibitor 56 | TPT1 inh confirm 39 | RNase T1 inh 50
CC1(C)CC(NNCCC#N)=CC(=[N+]2CCCC2)C1	TPT1 inhibitor 49 | TPT1 inh confirm 54 | RNase T1 inh 69
CC(C)N1CCc2c(sc(NC(=O)c3ccc(C(=O)c4ccccc4)cc3)c2C(N)=O)C1	TPT1 inhibitor 35 | TPT1 inh confirm 31 | RNase T1 inh 48
O=C(CCN1C(=O)C2C3CCC(C3)C2C1=O)Nc1ccc(F)cc1 (stereo not given)	none (no result: IDE inh, TPT1 inhibitor)
CCOc1ccc(S(=O)(=O)N2CCCC(C(=O)NCC3CCCO3)C2)cc1 (stereo not given)	none
COc1ccc(S(=O)(=O)NCCc2nnc3ccc(SCC(=O)Nc4nc(C)cs4)nn23)cc1	none
COCC(C)N1CCC(n2nccc2NC(=O)CCCc2ccccc2)CC1 (stereo not given)	none
COC(=O)c1ccc(OCCN2C3=NCCN3c3ccccc32)cc1	TPT1 inhibitor 37 | TPT1 inh confirm inactive | RNase T1 inh inactive
O=c1[nH]ncc2c3ccccc3n(Cc3cccc(Cl)c3)c12	TPT1 inhibitor 69 | TPT1 inh confirm 157 | RNase T1 inh 137
C=CCN=C1S/C(=C\c2ccc(N(C)C)cc2)C(=O)N1CC=C	TPT1 inhibitor 44 | TPT1 inh confirm 50 | RNase T1 inh 63
CCOc1ccc(-c2nc(C#N)c(N3CCN(C)CC3)o2)cc1	TPT1 inhibitor 76 | TPT1 inh confirm inactive | RNase T1 inh inactive
Oc1cccc(-c2ccc3nccn3c2)c1	none (no result: IDE act, CRFR2-BP antag, IDE inh, CRFR2-BP ag, TPT1 inhibitor)
CCOC(=O)c1ccc2c(c1)nc(SCC(=O)c1cc3ccccc3o1)n2CC	TPT1 inhibitor 33 | TPT1 inh confirm inactive | RNase T1 inh 24
NC(N)=Nc1nc2ccc(Cl)cc2c(=O)[nH]1	none
Cc1[nH]c2ccccc2c1C(=O)CSC(=S)N(C)C1CCCCC1	TPT1 inhibitor 128 | TPT1 inh confirm inactive | RNase T1 inh inactive
CCOc1cc(/C=N\Nc2ccc([N+](=O)[O-])cc2)ccc1OCC(=O)Nc1ccc(C)c(C)c1	TPT1 inhibitor 46 (no result: Myeloid diff 2) | TPT1 inh confirm 30 | RNase T1 inh 35
Oc1ccccc1N=Nc1nc(-c2ccccc2)c(-c2ccccc2)[nH]1	Myeloid diff 2 inconclusive, TPT1 inhibitor 46 | TPT1 inh confirm 58 | RNase T1 inh 69
